{"source": "PubChem BioAssay (NCI)", "note": "This is part of a sample that, as a whole, favours compounds with a hit. Of some 83,000 tested, about 20% had one in any assay.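 Testing used 96-well plates and a 48-hour single-concentration exposure. Example: -40 means 40% of the starting cells died.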 Values without a mark were called inactive. Activity calls are given as the source filed them."}
{"tested_on": "EKVX NSCLC", "test": "NCI-60 one-dose screen, 48 h (100 = growth as untreated, 0 = no growth, -100 = all killed)", "conditions": "10 µM unless noted", "protocol": "Growth inhibition of the EKVX human Non-Small Cell Lung tumor cell line is measured as a screen for anti-cancer activity. Cells are grown in 96 well plates and exposed to the test compound for 48 hours. Compounds are tested at a single concentration, which is 10^-5 M for most compounds. The reported endpoint is percent growth (GI% or GIPRCNT), where numbers from 0 - 100% represent growth inhibition, and numbers from -100% - 0 represent cell death. For example, a value of 40 represents 60% growth inhibition. A value of 0 means no net growth occurred over the course of the experiment. A value of -40 indicates 40% of cells at the beginning of the experiment died by the end of the experiment. A value of -100 means all cells are dead at the end of the experiment.\nNCI-60 Human Tumor Cell Lines Screen was performed using the standard one-dose NCI protocol, which is described in more detail at https://dtp.cancer.gov/discovery_development/nci-60/default.htm.\nCompounds with GIPRCNT values below 10 were considered active. Activity score was based on GIPRCNT using the following formula: […]\nScore is 0 for GIPRCNT values of 100 or above, 50 for GIPRCNT values of 0, and 100 for GIPRCNT values of -100."}
{"compound": "COc1cc2oc(-c3cccc(NC(=O)c4cccc(Br)c4)c3)cc(=O)c2c(OC)c1OC", "growth": "61.3%"}
{"compound": "N#C/C(=C/c1ccc([N+](=O)[O-])cc1)n1nnc2cc(F)c(F)cc21", "growth": "103%"}
{"compound": "CN(C)CCNC(=O)c1cccc(-c2cnc3ccc(-c4ccc5c(c4)OCO5)nn23)c1", "growth": "90%"}
{"compound": "O=C(Nc1ccc(NC(=O)c2cc(=O)[nH]c3ccccc23)cc1)Nc1cccc(C(F)(F)F)c1", "growth": "66.8%"}
{"compound": "CCCCCC(=O)OCC(=O)O[C@@H]1C[C@]2(C(C)C)O[C@@]1(C)[C@@H]1CC[C@@H](C)[C@H]1[C@@H]2OC(=O)/C=C/c1ccccc1", "growth": "73.8%"}
{"compound": "O=C1c2c(c3c4ccc(Br)cc4oc3c3[nH]c4ccccc4c23)C(=O)N1O", "growth": "66.6%"}
{"compound": "O=C1C(Cl)=C(Oc2ccccc2)C(=O)c2ccccc21", "growth": "87.2%"}
{"compound": "O=S(=O)(Nc1cc(Br)c(O)c2ccccc12)c1ccc(F)cc1", "growth": "109%"}
{"compound": "Cc1cccc(N2CCN(CC(O)COc3ccc(Cl)cc3)CC2)c1", "note": "(stereo not given)", "growth": "96.8%"}
{"compound": "C=CCn1cc(-c2nc3ccccc3s2)c2cc(-c3ccc4c5c(cccc35)C(=O)N(N)C4=O)ccc21", "growth": "82.1%"}
{"compound": "COc1ccc(C(=S)N2CCN(c3ccccc3Cl)CC2)cc1OC", "growth": "97.4%"}
{"compound": "CC1=C(CCC(C)N(C)Cc2ccc(OCCCN3CCCC3)cc2)C(C)(C)CCC1", "note": "(stereo not given)", "growth": "47.4%"}
{"compound": "COc1cc(-c2nc(SCC(C)C)nc(Nc3cccc4ccccc34)c2C#N)cc(OC)c1OC", "growth": "98.7%"}
{"compound": "O=C(CSc1nc(-c2ccccc2)[nH]c1S(=O)(=O)c1ccccc1)NC1CC1", "growth": "65.1%"}
{"compound": "Cc1ccc(-n2c(=S)[nH]c3sc4c(c3c2=O)CCC(=O)C4)cc1", "growth": "93.7%"}
{"compound": "O=C1Nc2ccccc2/C1=C\\c1nc(-c2ccccc2)n2ccccc12", "growth": "74.1%"}
{"compound": "O=C1/C(=C/c2ccccc2Br)COc2ccc(O)c(O)c21", "growth": "61.7%"}
{"compound": "O=S(=O)(NCCNc1nccc(-c2c(-c3cccc(F)c3)nc3occn23)n1)c1ccc(Br)cc1", "growth": "89.5%"}
{"compound": "CC(C)c1ccc(NC(=O)Nc2ccc(NC(=O)CCCC(=O)NOCc3ccccc3)cc2)cc1", "growth": "105%"}
{"compound": "COC(=O)CCC(=O)C(=O)OC", "growth": "23.7% [10 mM]"}
{"compound": "COc1ccc(NC(=O)c2sc3nc(C)c(C(=O)/C=C/c4cccc(OC)c4)cc3c2N)cc1", "growth": "93.5%"}
{"compound": "CN(C)CC(=O)Nc1ccc2ncnc(Nc3ccc(Oc4cccc(C(F)(F)F)c4)c(Cl)c3)c2c1", "growth": "28.9%"}
{"compound": "CN(C)C1CCN(Cc2ccc(NC(=O)c3cncc(C#Cc4cnc(N)c5ncccc45)c3)cc2C(F)(F)F)CC1", "growth": "93.5%"}
{"compound": "COc1ccc2[nH]cc(-c3nc(-c4c[nH]c5ccncc45)cs3)c2c1", "growth": "10.8%"}
{"compound": "Cc1cc2c([nH]1)CSc1cc(S(=O)(=O)c3ccccc3)c(=O)[nH]c1-2", "growth": "21.1% [100 µM]"}
{"compound": "Cc1ccccc1NC(=O)c1sc2nc(C)c(C(=O)/C=C/c3ccccc3)cc2c1N", "growth": "59.6%"}
{"compound": "N#Cc1cccc(NC(=O)c2oc3ccccc3c2-c2cnn(-c3ccccc3)c2)c1", "growth": "76.5% [50 µM]"}
{"compound": "C=C1CC[C@@H]2[C@](C)(COC(C)=O)[C@H](OC(C)=O)CC[C@@]2(C)[C@@H]1CC(Sc1ccccc1)C1=CCOC1=O", "note": "(stereo not given in full)", "growth": "57.7%"}
{"compound": "CCCCCOc1ccc(C(=O)/C(Br)=C/C(=O)O)cc1", "growth": "103%"}
{"compound": "C=C1C(=O)O[C@H]2[C@H]1CC/C(COC(=O)N[C@H]1C[C@H](O[C@H]3C[C@](O)(C(=O)CO)Cc4c(O)c5c(c(O)c43)C(=O)c3c(OC)cccc3C5=O)O[C@@H](C)[C@H]1O)=C\\CC[C@@]1(C)O[C@@H]21", "growth": "103%"}
{"compound": "CN1CCN(Cc2ccc(NC(=O)c3cncc(C#Cc4cnc(N)c5ccccc45)c3)cc2C(F)(F)F)CC1", "growth": "-96.3% (active)"}
{"compound": "Cn1c(O)c(C=NCCN=Cc2c(O)n(C)c(=O)n(C)c2=O)c(=O)n(C)c1=O", "growth": "102%"}
{"compound": "O=C(NNc1nccc(Nc2ccc(S(=O)(=O)Nc3ccncc3)cc2)n1)c1ccccc1", "growth": "104%"}
{"compound": "COc1cc(-c2cc(-c3ccc(N(C)C)cc3)nc(N3CCC(O)CC3)c2C#N)cc(OC)c1OC", "growth": "21.7%"}
{"compound": "COc1ccc(C(=O)Nc2ncc(Cc3cccc(Cl)c3)s2)cc1OC", "growth": "34.1%"}
{"compound": "Fc1cc(F)cc(C(c2c[nH]c3ccccc23)c2c[nH]c3ccccc23)c1", "growth": "80.6%"}
{"compound": "CC1(c2ccccc2O)NN=C(/N=C/c2cccc([N+](=O)[O-])c2)N1C(Cc1c[nH]c2ccccc12)C(=O)O", "note": "(stereo not given)", "growth": "77.6%"}
{"compound": "N#Cc1nn(-c2cc(=O)[nH]c3ccc(Cl)cc23)c(N)c1C#N", "growth": "94%"}
{"compound": "C=C(C)[C@@H]1CC[C@]2(C(=O)O)CC[C@]3(C)[C@H](CC[C@@H]4[C@@]5(C)C[C@@H](Cc6cn(CCO[C@@H]7O[C@H](COC(C)=O)[C@H](OC(C)=O)[C@H](OC(C)=O)[C@H]7OC(C)=O)nn6)[C@H](O)C(C)(C)[C@@H]5CC[C@]43C)[C@@H]12", "growth": "72%"}
{"compound": "Cn1cc(-c2nc(-c3c[nH]c4ccncc34)cs2)c2ccccc21", "growth": "49%"}
